{
  "source": "paper PMC12136788",
  "binders": {"B1": {"name": "chr11:101890673:101891278:-|three_prime_utr|ENSG00000187151|control|control|control (ssRNA)", "RNA": "GGGAGUUCUACAGUCCGACGAUCGUAAUGCAAGUUCUACAAUGAUAAUAUAUUAAAGAUUUUUAAAAGUUUAUCUUUUCACUUAGUGUUUCAAACAUAUUAGGCAAAAUUUAACUGUAGAUGGCAUUUAGAUGUUAUGAGUUUCAACAGAGGAUUGAGCAUCA"}, "B2": {"name": "chr17:32711987:32712195:-|CDS|ENSG00000176658|control|control|control (ssRNA)", "RNA": "GGGAGUUCUACAGUCCGACGAUCUCCUUCAGACAAAGAGGCUGUCAAGAAACUAAUUGAACGGUGUGGUUUUCAGGAUGAUGUAGCUUAUGGGAAGACCAAAAUUUUCAUUCGAACACCCCGAACAUUGUUUACCUUGGAAGACAACAGAGGAUUGAGCAUCA"}, "B3": {"name": "chr12:293013:293114:-|CDS|ENSG00000073614|unk|FALSE|bound_elsewhere (ssRNA)", "RNA": "GGGAGUUCUACAGUCCGACGAUCACUAAAAGUGAAAGGAAAGGACUCUUCAGAGAAGAAACGGAAACGGAAGCUAGAAAAGGUAGAGCAACUUUUUGGAGAAGGAAAACAGAAGUCCAAGGAGUUAAAGAAAAUGGACAAACCCAACAGAGGAUUGAGCAUCA"}, "B4": {"name": "chr1:228098150:228098251:+|3pUTR|ENSG00000143761|msi1_unk|total|mutant (ssRNA)", "RNA": "GGGAGUUCUACAGUCCGACGAUCGCACCGUGCUGUAAAUGUGGCAGACGCAGCCUGCGGCCAGGCUUUUUAUUUAAUGUAAACCGUUUUUGUUUCCAAUGAGGCAGUUUCUGGUACUCCUAUGCAAUAUUACUCAGCUUUUUUCAACAGAGGAUUGAGCAUCA"}, "B5": {"name": "chr7:50445662:50445763:-|CDS|ENSG00000132436|msi1|FALSE|unique (ssRNA)", "RNA": "GGGAGUUCUACAGUCCGACGAUCGUUAUCUCAACGGGGAGAUGGUGAGCAUGAAUCUUCUAGAAGGAUAAAAACAGAAUUUUUAGUUCAAUUAGAUGGAGCAACAACAUCUUCUGAAGAUCGUAUCCUAGUGGUGGGAGCAACCAACAGAGGAUUGAGCAUCA"}, "B6": {"name": "chr4:150265445:150265561:-|3pUTR|ENSG00000198589|unk|FALSE|bound_elsewhere (ssRNA)", "RNA": "GGGAGUUCUACAGUCCGACGAUCGGAUUAGCAAAGCAGAAAACUGGCUGCUGGGUUCUGUAGUUUUAAAAAAUCUAUAUUUUUAGUCAUAAUGAGAAGUCUAUUUUCACCAAUUAUGGAAACAUACAGUGGAGCAAGUAAACCCAACAGAGGAUUGAGCAUCA"}, "B7": {"name": "ENSG00000198589:be:win_8701|3pUTR|ENSG00000198589|bound_else_gene|NA|bound_elsewhere_windowed (ssRNA)", "RNA": "GGGAGUUCUACAGUCCGACGAUCUGUAGUCUUUGCUUGACUUUUUUGGGGGGGAUUAGCAAAGCAGAAAACUGGCUGCUGGGUUCUGUAGUUUUAAAAAAUCUAUAUUUUUAGUCAUAAUGAGAAGUCUAUUUUCACCAAUUACAACAGAGGAUUGAGCAUCA"}, "B8": {"name": "chr9:122240152:122240253:-|3pUTR|ENSG00000119446|msi1|FALSE|unique (ssRNA)", "RNA": "GGGAGUUCUACAGUCCGACGAUCCUUCUUGGAGUAUAGAAUUCACCAUUUUAUCCGUAAGUCUUCAAAGGAUUAUGGUGGACUAGAACUUACAUAGUGCAAAAUAGUCUUCUAUUUUUAAUAGGAACUUAGAAAAAACUUAGACAACAGAGGAUUGAGCAUCA"}, "B9": {"name": "chr11:22846921:22847509:-|three_prime_utr|ENSG00000255359|control|control|control (ssRNA)", "RNA": "GGGAGUUCUACAGUCCGACGAUCCUCCACCAUUUCGGAAAAAUAAACACAGUGCAAGUAUUUAAUAUCCAAGCUACAGGCUCUAGAAUUUUAUUAAAUGCCAUCUCUCACUACCAUAUUUUUCUUUCCUGUGGUAAACUUGAACAACAGAGGAUUGAGCAUCA"}, "B10": {"name": "chr17:81921741:81921842:-|3pUTR|ENSG00000197063|msi1|FALSE|unique (ssRNA)", "RNA": "GGGAGUUCUACAGUCCGACGAUCAAUUAUAUGUUUAAAAGUUAAAGAAAAAAGAGCUGCAGAGUAUUUAUAAAACUGUCUUUUAGAAAAAAAACAAGCAAGAAGACCAUUUGACCAUAUGAAUGGAAAAGGGAAGAAAGUAUACAACAGAGGAUUGAGCAUCA"}, "B11": {"name": "chr8:74853834:74853946:+|3pUTR|ENSG00000137558|unk|FALSE|unique (ssRNA)", "RNA": "GGGAGUUCUACAGUCCGACGAUCAAGUGCUUUUUUUUUUCUGAAUUAAUUAGGUAUUGGUAAAAUAUAUUUUUAAAUUUAGUUAGCUUUAUAAACACAAUUAGAAUUACAAUUAAUUAACAGAGGUAUAAUUGUCUCACUUUCCAACAGAGGAUUGAGCAUCA"}, "B12": {"name": "chr3:121431430:121432303:-|three_prime_utr|ENSG00000051341|control|control|control (ssRNA)", "RNA": "GGGAGUUCUACAGUCCGACGAUCUGGAAAGAACAGAGAUUACCCUUUCACCUACCUCAGCAAAACAAACUUUCAAGUCUUGAUAGACUUAGCCUAGUAAUUUUAUAGUGAGAGUUUCAAACUAUAUAUCAGUGUCUAUAGCAUCAACAGAGGAUUGAGCAUCA"}, "B13": {"name": "chr6:119178661:119178762:-|3pUTR|ENSG00000111885|msi1|FALSE|unique (ssRNA)", "RNA": "GGGAGUUCUACAGUCCGACGAUCGAAAGAAGCUUUGCCAAUUUUACUUAUUCGUGAUCAAUCAAGGAAAAUCUAAUAAAUUUUAGGCCAAAUAAGAAUAUAGCAUAUUUAGUAUGGUUAUAGUCAACACAGAGAUCACAACUUCAACAGAGGAUUGAGCAUCA"}, "B14": {"name": "chr4:150265445:150265561:-|3pUTR|ENSG00000198589|unk|total|mutant (ssRNA)", "RNA": "B6 RNA with U28C, A29C, U60C, A61C, U83C, A84C"}, "B15": {"name": "chr21:43695798:43695899:+|3pUTR|ENSG00000160208|msi1|FALSE|unique (ssRNA)", "RNA": "GGGAGUUCUACAGUCCGACGAUCACAAUAUUUUGUAAAAUGAUGCUUCCCCCUUCUCCAUGGUCUAGUCAAUUUUGUACAAUUAGGUAUCUGACUUUACAAGUUUGUUAUCCUUUCUAAUUUUUACUGAACUGAAAGCACAAACAACAGAGGAUUGAGCAUCA"}, "B16": {"name": "chr12:123662440:123662541:+|3pUTR|ENSG00000111358|unk|FALSE|unique (ssRNA)", "RNA": "GGGAGUUCUACAGUCCGACGAUCAAUGGAAAUCACAAUUUUAAGUCUAGGAAAUAAAGUAUUAUAUAUACUUUCAAACAAGCUAGCAAGGCUUUUAUUAUUACUUUUUUAUUUGAAAUAUCUUAUAUAUUUGGUUAGUUCUGUCAACAGAGGAUUGAGCAUCA"}, "B17": {"name": "ENSG00000120802:stop:overlap|stop_codon|ENSG00000120802|stop_codon|NA|stop_codon (ssRNA)", "RNA": "GGGAGUUCUACAGUCCGACGAUCGUGGAACAUUAUUUGGAGGAGAAGUAUGCAAAGUAAUUAAAAAGCGUGGAAAUAAACACUAGUAAAAUUAAGGACAAAAAGACAUCUAUCUUAUCUUUCAGGUACUUUAUGCCAACAUUUCAACAGAGGAUUGAGCAUCA"}},
  "note": "Where a chain is given by its changes, count along the chain named. Whole data set: some 5,800 sequences, median “enrichment r” near 0.68, cut for the highest 2% near 11. Only a selection was taken, and the highest values are over-represented in it overall.",
  "data": [
    {"biological_target": "T1, UNK ZnF1-6 (called full-length) (human, UniProt Q9C0B0 30-357)", "T1 sequence": "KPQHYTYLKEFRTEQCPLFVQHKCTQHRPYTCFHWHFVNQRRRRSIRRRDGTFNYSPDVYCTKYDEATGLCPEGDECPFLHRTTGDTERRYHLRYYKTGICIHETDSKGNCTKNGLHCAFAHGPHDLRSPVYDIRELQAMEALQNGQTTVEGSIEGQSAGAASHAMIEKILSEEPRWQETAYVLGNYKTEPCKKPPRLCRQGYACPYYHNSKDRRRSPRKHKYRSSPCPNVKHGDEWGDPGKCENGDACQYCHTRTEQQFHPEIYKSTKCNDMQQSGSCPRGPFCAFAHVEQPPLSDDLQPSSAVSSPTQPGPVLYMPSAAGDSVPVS", "test": "nsRBNS (natural sequence RNA bind-n-seq); RBNS binding buffer (assumed for nsRBNS): 25 mM Tris pH 7.5, 150 mM KCl, 3 mM MgCl2, 0.01% Triton X-100, 500 ug/ml BSA, 20 U/ml SUPERase-In, 4 C; UNK is unkempt and MSI1 is Musashi-1; names of the RNAs are library labels; protein concentration not given here; high values mean tight binding", "units": {"binding signal": "enrichment R"}, "values": [
      {"binder": "B1", "binding signal": 5.03},
      {"binder": "B2", "binding signal": 0.434},
      {"binder": "B3", "binding signal": 0.672},
      {"binder": "B4", "binding signal": 0.896},
      {"binder": "B5", "binding signal": 0.853},
      {"binder": "B6", "binding signal": 2.4},
      {"binder": "B7", "binding signal": 29},
      {"binder": "B8", "binding signal": 41.4},
      {"binder": "B9", "binding signal": 0.713},
      {"binder": "B10", "binding signal": 2.78},
      {"binder": "B11", "binding signal": 171},
      {"binder": "B12", "binding signal": 8.5},
      {"binder": "B13", "binding signal": 2.15},
      {"binder": "B14", "binding signal": 0.438},
      {"binder": "B15", "binding signal": 1.9},
      {"binder": "B16", "binding signal": 12.5},
      {"binder": "B17", "binding signal": 1.07}
    ]}
  ]
}
